Measurements from the supplement of paper PMC6089552.
± gives the standard deviation of the averaged measurements. In all, about 3,200 compounds went through this assay and about 300 (9.4%) showed activity. The sample holds actives, similar compounds and a random draw of the others, so the mix is not that of the screen.

Test system: A673/TR/shEF
Assay: cell viability (LOESS-normalised, relative to median of negative controls) (log2 ratio); higher = more viable cells (less compound effect), active = hit call of the paper (over 3 MAD below the median)
Settings: treatment time: 72 h
Procedure, shortened: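 Viability of A673/TR/shEF Ewing sarcoma cells was determined by CellTiter-Glo luminescence. The cells, at 1,500 per well in 384-well plates, were grown with or without doxycycline from 24 h before compound addition to switch on EWS-FLI1 shRNA knockdown, then exposed for three days to library compounds at two or more concentrations or to DMSO controls. Signals were LOESS-corrected plate by plate, normalised to the negative-control median and log2-transformed.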

[1] = 0.25 µM, library screen: screen1, EWS-FLI1 expression: high (no doxycycline)
[2] = 0.25 µM, library screen: screen1, EWS-FLI1 expression: low (doxycycline-induced shRNA knockdown)
[3] = 2.5 µM, library screen: screen1, EWS-FLI1 expression: high (no doxycycline)
[4] = 2.5 µM, library screen: screen1, EWS-FLI1 expression: low (doxycycline-induced shRNA knockdown)
[5] = 0.25 µM, library screen: screen2, EWS-FLI1 expression: high (no doxycycline)
[6] = 0.25 µM, library screen: screen2, EWS-FLI1 expression: low (doxycycline-induced shRNA knockdown)
[7] = 2.5 µM, library screen: screen2, EWS-FLI1 expression: high (no doxycycline)
[8] = 2.5 µM, library screen: screen2, EWS-FLI1 expression: low (doxycycline-induced shRNA knockdown)
[9] = 0.103 µM, library screen: screen3, EWS-FLI1 expression: high (no doxycycline)
[10] = 0.103 µM, library screen: screen3, EWS-FLI1 expression: low (doxycycline-induced shRNA knockdown)
[11] = 0.308 µM, library screen: screen3, EWS-FLI1 expression: high (no doxycycline)
[12] = 0.308 µM, library screen: screen3, EWS-FLI1 expression: low (doxycycline-induced shRNA knockdown)
[13] = 0.926 µM, library screen: screen3, EWS-FLI1 expression: high (no doxycycline)
[14] = 0.926 µM, library screen: screen3, EWS-FLI1 expression: low (doxycycline-induced shRNA knockdown)
[15] = 2.8 µM, library screen: screen3, EWS-FLI1 expression: high (no doxycycline)
[16] = 2.8 µM, library screen: screen3, EWS-FLI1 expression: low (doxycycline-induced shRNA knockdown)
[17] = 8.3 µM, library screen: screen3, EWS-FLI1 expression: high (no doxycycline)
[18] = 8.3 µM, library screen: screen3, EWS-FLI1 expression: low (doxycycline-induced shRNA knockdown)
[19] = 25 µM, library screen: screen3, EWS-FLI1 expression: high (no doxycycline)
[20] = 25 µM, library screen: screen3, EWS-FLI1 expression: low (doxycycline-induced shRNA knockdown)

Measured: cell viability (log2)

COc1ccc(OC)c(C2NC(=S)NC(C)=C2C(=O)Nc2ccccc2Cl)c1 (configuration not stated)
inactive: [1] 0.0287 | [2] 0.0702 | [3] 0.112 | [4] 0.148

CC(=O)[C@]1(O)Cc2c(O)c3c(c(O)c2[C@@H](O[C@H]2C[C@H](N)[C@H](O)[C@H](C)O2)C1)C(=O)c1ccccc1C3=O
active: [5] -2.37 | [6] -0.307 | [7] -3.12 | [8] -0.984

COc1cccc2c1C(=O)c1c(O)c3c(c(O)c1C2=O)C[C@@](O)(C(C)=O)C[C@@H]3O[C@H]1C[C@H](N)[C@H](O)[C@H](C)O1
active: [9] -0.695 | [5] -1.6 | [6] -0.269 | [11] -1.27 | [12] -0.403 | [13] -2.5 | [14] -0.592 | [7] -2.54 | [8] -0.371 | [15] -3.11 | [16] -1.48 | [17] -4.09 | [18] -3.66 | [19] -4.26 | [20] -4.25
-0.133 ± 0.18: [10]

COc1cccc2c1C(=O)c1c(O)c3c(c(O)c1C2=O)C[C@@](O)(C(=O)CO)C[C@@H]3O[C@H]1C[C@H](N)[C@H](O)[C@H](C)O1
active: [11] -0.86 | [12] -0.36 | [13] -1.59 | [14] -0.403 | [15] -2.62 | [16] -1.5 | [17] -4.26 | [18] -4.27 | [19] -4.05 | [20] -4.25
inactive: [9] -0.177 | [10] -0.0878

COc1cccc2c1C(=O)c1c(O)c3c(c(O)c1C2=O)C[C@@](O)(C(=O)CO)C[C@@H]3O[C@H]1C[C@H](N)[C@@H](O)[C@H](C)O1
active: [9] -0.347 | [10] -0.195 | [11] -1.12 | [12] -0.399 | [13] -1.58 | [14] -0.41 | [15] -3.26 | [16] -1.19 | [17] -4.26 | [18] -4.27 | [19] -4.26 | [20] -4.25

Cc1cccc(-n2ncc3c(N4CCCC4)ncnc32)c1
inactive: [1] 0.069 | [2] 0.0339 | [3] 0.118 | [4] 0.0767

COc1cc(-c2oc3c(OC)c(O)cc(O)c3c(=O)c2O)ccc1O
inactive: [1] 0.0554 | [2] 0.0375 | [3] 0.0118 | [4] 0.0806

COc1ccc(OC)c(CN2CCN(Cc3c[nH]c4ccccc34)CC2)c1
inactive: [1] 0.113 | [2] 0.0685 | [3] 0.072 | [4] 0.0923

C[C@@H](O)[C@H]1C(=O)N2C(C(=O)[O-])=C(SC3Cn4cnc[n+]4C3)[C@H](C)[C@H]12 (some centres not stated)
inactive: [9] 0.0935 | [10] 0.0362 | [11] 0.108 | [12] 0.0849 | [13] 0.0657 | [14] 0.0643 | [15] 0.107 | [16] 0.0482 | [17] 0.0477 | [18] 0.0712 | [19] 0.131 | [20] 0.0731

CN=c1nc(C2C=CC=CC2)n(C2C=CC=CC2)s1 (configuration not stated)
inactive: [5] 0.18 | [6] 0.0729 | [7] 0.119 | [8] 0.0881

C/C(=C\CO)CCC[C@H](C)CCC[C@H](C)CCCC(C)C
inactive: [1] 0.0657 | [2] 0.0273 | [3] 0.135 | [4] -0.104

CCCCC[C@@H](CC(=O)O)C(=O)O
inactive: [1] 0.0401 | [2] 0.147 | [3] 0.16 | [4] 0.126

CO[C@H]1C=CC2CCN3CCC4=C(CC(=O)OC4)[C@]23C1 (some centres not stated)
inactive: [5] 0.124 | [6] 0.124 | [7] 0.0895 | [8] 0.152

CC1(C)OC(=O)C=C[C@@]2(C)C1C[C@@H](O)[C@]1(C)C2CC[C@@]2(C)[C@H](c3ccoc3)OC(=O)C3OC321 (some centres not stated)
inactive: [1] 0.0796 | [2] 0.0686 | [3] 0.159 | [4] 0.0743

Cc1nc2ccc(NC(=S)N3CCCC3)cc2nc1C
inactive: [1] -0.0193 | [2] 0.0405 | [3] 0.0212 | [4] 0.0752

CC1=C(C(=O)Nc2cccc(Cl)c2)C(c2cccs2)NC(=S)N1 (configuration not stated)
inactive: [1] 0.0938 | [2] 0.0927 | [3] 0.145 | [4] 0.108

O=C(Nc1cccc(Cl)c1)/C(=C\c1ccco1)NC(=O)c1cccs1
inactive: [1] -0.0172 | [2] 0.0581 | [3] 0.0419 | [4] 0.0226

Cc1cn2c(=O)c3ccccc3nc2nc1Nc1ccccc1C(=O)O
inactive: [1] 0.138 | [2] 0.0987 | [3] 0.0749 | [4] 0.0532

O=C1C=CC2=C3c4cc(O)c(O)cc4CC3(O)COC2=C1 (configuration not stated)
inactive: [1] 0.163 | [2] 0.195 | [3] 0.225 | [4] 0.28

COc1ccc(C2COc3c(ccc(O)c3OC)C2)c(OC)c1O (configuration not stated)
inactive: [1] 0.108 | [2] 0.0205 | [3] 0.0667 | [4] -0.00772

COc1cc(OC)c2c(=O)c(-c3ccccc3)coc2c1
inactive: [1] 0.0176 | [2] 0.0621 | [3] 0.0815 | [4] 0.1

COc1cc2c(N3CCN(C(=O)Nc4ccc(OC(C)C)cc4)CC3)ncnc2cc1OCCCN1CCCCC1
inactive: [9] -0.0129 | [10] -0.0538 | [11] -0.0428 | [12] -0.0392 | [13] -0.0343 | [14] -0.0604 | [15] 0.0597 | [16] 0.0175 | [17] 0.0441 | [18] 0.0441 | [19] -0.0915 | [20] 0.0601

COc1cc2c(Nc3ccc(Br)cc3F)ncnc2cc1OCC1CCN(C)CC1
inactive: [9] -0.0043 | [10] 0.0398 | [11] -0.0447 | [12] 0.068 | [13] 0.0443 | [14] 0.0503 | [15] -0.0379 | [16] 0.00456 | [17] -0.00527 | [18] -0.0123 | [19] -0.0986 | [20] -0.0825

CS(=O)(=O)CCNCc1ccc(-c2ccc3ncnc(Nc4ccc(OCc5cccc(F)c5)c(Cl)c4)c3c2)o1
inactive: [9] 0.145 | [10] 0.0528 | [11] 0.146 | [12] 0.112 | [13] 0.139 | [14] 0.114 | [15] 0.0651 | [16] 0.113 | [17] 0.0899 | [18] 0.0389 | [19] 0.0387 | [20] 0.0962

CN(C)C/C=C/C(=O)Nc1cc2c(Nc3ccc(F)c(Cl)c3)ncnc2cc1O[C@H]1CCOC1
active: [19] -1.35 | [20] -1
inactive: [9] -0.033 | [10] 0.00738 | [11] -0.0507 | [12] -0.00854 | [13] 0.0161 | [14] -0.000186 | [15] 0.00307 | [16] -0.0241 | [17] -0.0486 | [18] -0.0662

C=CC(=O)Nc1cc2c(Nc3ccc(F)c(Cl)c3)ncnc2cc1OCCCN1CCOCC1
inactive: [9] 0.0394 | [10] 0.0254 | [11] -0.016 | [12] 0.0224 | [13] -0.0215 | [14] -0.0107 | [15] -0.0981 | [16] -0.0776 | [18] -0.0307
active: [17] -0.188 | [19] -0.199 | [20] -0.281

COc1cc2ncnc(Nc3ccc(F)c(Cl)c3)c2cc1OCCCN1CCOCC1
inactive: [9] 0.066 | [10] 0.0855 | [11] 0.103 | [12] 0.0493 | [13] 0.114 | [14] 0.0535 | [15] 0.136 | [16] 0.0991 | [17] 0.00987 | [18] 0.0751 | [19] -0.0152 | [20] 0.0721
